Laboratory results: PubChem BioAssay (NCATS)
Records with an inconclusive call do not appear. Entries that show only a call come without a potency. Activity calls are given as the source filed them. Calls come from the whole dose curve; as a rule, active = well fitted curve in the direction sought with a large enough effect; inconclusive = small, poorly fitted or top-dose-only effect, or another doubt; inactive = no such curve, though single readings can be large; an effect the other way counts as inactive or inconclusive. Starred links: 1 amine or outer side, 2 acyl side, 3 side chain; linkers in the order of their positions; H or OH if unused. Positions of bridges follow the written chain, without caps; N, C: chain ends. Bridge positions count the residues as written; N and C are the ends. Non-standard residues stand in square brackets, D forms with d. Square brackets hold non-standard residues; d marks the D form. Residues, ends and D or L forms follow the SMILES beside them. Peptide text beside a SMILES is read from it. * marks the point of attachment. *: point of attachment. Ileψ(thiazoline)Cys = CC[C@H](C)[C@H](N)C1=N[C@H](C(=O)*)CS1; X1 = NC1=N[C@@H](O)C[C@@H]([C@@H](N[*:1])C(=O)[*:2])N1; ΔAla(Z-3-ureido) = NC(=O)N/C=C(\N)C(=O)O; d(aIle) = CC[C@H](C)[C@@H](N)C(=O)O; β3hOrn = NCCC[C@H](N)CC(=O)*; dOrn = NCCC[C@@H](N)C(=O)O; Dap = NC[C@H](N)C(=O)O

Each compound was assayed against ATP-dependent 6-phosphofructokinase (Trypanosoma brucei brucei) (UniProt O15648) (assay: qHTS Assay to Find Inhibitors of T. brucei phosphofructokinase: hit validation (AID 492961;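 note: luminescence reports ADP formed as PFK phosphorylates fructose-6-phosphate with ATP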)). Conditions: T. brucei PFK, ADP-Glo luminescence; series mostly up to 24.3 µM.
ATP-dependent 6-phosphofructokinase (Trypanosoma brucei brucei), sequence (O15648 whole entry, looked up): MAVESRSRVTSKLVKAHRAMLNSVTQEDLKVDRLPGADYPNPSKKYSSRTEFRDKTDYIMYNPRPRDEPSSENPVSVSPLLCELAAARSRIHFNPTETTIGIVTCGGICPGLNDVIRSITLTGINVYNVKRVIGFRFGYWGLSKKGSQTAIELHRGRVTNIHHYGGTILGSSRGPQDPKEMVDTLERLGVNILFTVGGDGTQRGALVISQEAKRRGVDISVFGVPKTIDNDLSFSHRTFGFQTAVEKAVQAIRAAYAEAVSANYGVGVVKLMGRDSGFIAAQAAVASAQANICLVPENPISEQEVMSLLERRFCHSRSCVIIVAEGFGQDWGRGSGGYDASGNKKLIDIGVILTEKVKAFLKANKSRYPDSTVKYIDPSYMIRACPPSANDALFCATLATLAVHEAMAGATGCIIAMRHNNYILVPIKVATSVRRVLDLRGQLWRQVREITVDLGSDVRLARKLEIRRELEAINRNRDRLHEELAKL
In short: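 Inhibition of parasite PFK is measured as reduced ADP formation, quantified via luciferase after ATP depletion. Assay used 0.1 mM ATP, 0.5 mM F6P, 1.25 nM enzyme, 45 min incubation.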
In the case of `C[C@@H]1C[C@H]2[C@@H]3C[C@H](F)C4=CC(=O)C=C[C@@]4(C)[C@]3(F)[C@H](O)C[C@]2(C)[C@@]1(O)C(=O)CO`, the outcome is reported as “inactive”. For `C[C@H](O)Cn1cnc2c1c(=O)n(C)c(=O)n2C`, the outcome was “inactive”. With `CCCCC[C@H](O)/C=C\[C@@H]1[C@H](O)CC(=O)[C@@H]1CCCCCCC(=O)O` the outcome was “inactive”. For `C=C1c2c(Cl)ccc(O)c2C(O)=C2C(=O)[C@@]3(O)C(O)=C(C(N)=O)C(=O)[C@@H](N(C)C)[C@@H]3[C@@H](O)[C@H]12`, the outcome was “inactive”. For `CCC(=O)OCC(=O)[C@@]1(OC(=O)CC)[C@H](C)C[C@@H]2[C@@H]3[C@H]([C@@H](O)C[C@@]21C)[C@]1(C)C=CC(=O)C=C1C[C@@H]3Cl`, the outcome was “inactive”. `CS(=O)(=O)c1ccc([C@H](O)[C@H](CF)NC(=O)C(Cl)Cl)cc1` was tested, and the outcome was “inactive”. `O=C(N/N=C\c1ccc([N+](=O)[O-])o1)c1ccc(O)cc1` was tested, and the outcome was “inactive”. With `C[C@@H](CNC1CCCCC1)OC(=O)c1ccccc1` the outcome was “inactive”. In the case of `CCOC(=O)O[C@@H](C)OC(=O)[C@@H]1N2C(=O)[C@@H](NC(=O)[C@@H](N)c3ccccc3)[C@H]2SC1(C)C`, the outcome is reported as “inactive”. In the case of `Cc1cccc(CN2CCN([C@@H](c3ccccc3)c3ccc(Cl)cc3)CC2)c1`, the outcome is reported as “inactive”. With `Cc1ccsc1/C=C\C1=NCCCN1C` the outcome was “inactive”. With `C#C[C@]1(O)CC[C@@H]2[C@H]3CCC4=CCCC[C@@H]4[C@@H]3CC[C@@]21C` the outcome was “inactive”. `CC1(C)[C@@H](OC(=O)CCC(=O)O)CC[C@@]2(C)[C@H]1CC[C@@]1(C)[C@H]2C(=O)C=C2[C@H]3C[C@](C)(C(=O)O)CC[C@]3(C)CC[C@@]21C` was tested, and the outcome was “inactive”. With `C[C@H](CCC(=O)O)[C@H]1CC[C@@H]2[C@@H]3[C@@H](O)C[C@H]4C[C@@H](O)CC[C@@]4(C)[C@H]3CC[C@@]21C` the outcome was “inactive”. For `CN1CCO[C@H](c2ccccc2)c2ccccc2C1`, the outcome was “inactive”.

What follows are compounds tested against Ubiquitin carboxyl-terminal hydrolase 1 (Homo sapiens) (UniProt O94782) (assay: Inhibitors of USP1/UAF1: Pilot qHTS (AID 504865;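 note: rhodamine fluorescence freed from ubiquitin-rhodamine substrate followed over time; top concentration of the series differs between compounds; nearly all actives have a fitted effect of over 35% in size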)). Conditions: purified USP1/UAF1, Ub-rhodamine cleavage fluorescence; series mostly up to 114 µM.
Ubiquitin carboxyl-terminal hydrolase 1 (Homo sapiens), sequence (O94782 whole entry, looked up): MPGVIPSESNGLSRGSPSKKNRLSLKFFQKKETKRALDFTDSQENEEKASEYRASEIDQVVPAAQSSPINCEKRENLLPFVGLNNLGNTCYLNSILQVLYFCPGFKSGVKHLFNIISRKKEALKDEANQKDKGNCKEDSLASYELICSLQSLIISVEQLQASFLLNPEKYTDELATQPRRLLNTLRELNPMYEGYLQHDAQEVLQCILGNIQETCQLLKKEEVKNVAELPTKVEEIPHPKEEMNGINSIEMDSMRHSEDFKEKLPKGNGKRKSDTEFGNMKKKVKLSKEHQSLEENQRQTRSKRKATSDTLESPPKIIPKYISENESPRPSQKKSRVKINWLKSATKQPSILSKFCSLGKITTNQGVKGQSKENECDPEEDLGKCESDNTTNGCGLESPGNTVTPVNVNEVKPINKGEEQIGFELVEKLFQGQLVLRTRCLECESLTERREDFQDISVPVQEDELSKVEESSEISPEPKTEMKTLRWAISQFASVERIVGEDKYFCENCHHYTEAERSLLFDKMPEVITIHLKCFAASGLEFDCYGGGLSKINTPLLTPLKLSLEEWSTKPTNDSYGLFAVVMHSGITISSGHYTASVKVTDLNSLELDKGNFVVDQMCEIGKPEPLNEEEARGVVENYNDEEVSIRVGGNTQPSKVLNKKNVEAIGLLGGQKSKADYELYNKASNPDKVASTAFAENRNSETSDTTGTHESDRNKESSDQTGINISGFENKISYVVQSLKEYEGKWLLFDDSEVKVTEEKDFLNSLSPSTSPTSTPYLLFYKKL
In short: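 USP1/UAF1 complex (1nM) preincubated with compound 15 min at room temperature, then Ub-Rho substrate (150nM final) added. Fluorescence read kinetically at 480/540 nm, 6 reads every 60 seconds. Buffer: 50mM HEPES pH 7.8, 0.5mM EDTA, 0.1 mg/ml BSA, 1mM TCEP, 0.01% Tween-20.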
For `C[C@@H]1C[C@H]2[C@@H]3C[C@H](F)C4=CC(=O)C=C[C@@]4(C)[C@]3(F)[C@H](O)C[C@]2(C)[C@@]1(O)C(=O)CO`, the Potency was “inactive”. `C[C@H](O)Cn1cnc2c1c(=O)n(C)c(=O)n2C` was tested, and the Potency was “inactive”. In the case of `CCCCC[C@H](O)/C=C\[C@@H]1[C@H](O)CC(=O)[C@@H]1CCCCCCC(=O)O`, the Potency is reported as “inactive”. For `CC(=C(CCOP(=O)(O)O)SC(=O)c1ccccc1)N(C=O)Cc1cnc(C)nc1N`, the Potency was “inactive”. `S=C(NC1CCCCC1)N1CCC([C@H]2C=NC=N2)CC1` was tested, and the Potency was “inactive”. With `Nc1nc(=S)c2ncn([C@H]3O[C@@H](CO)[C@@H](O)[C@@H]3O)c2[nH]1` the Potency was “inactive”. `C[C@H](CCC(=O)O)[C@H]1CC[C@@H]2[C@H]3[C@@H](CC[C@@]21C)[C@]1(C)CC[C@H](O)C[C@@H]1C[C@@H]3O` was tested, and the Potency was “inactive”. For `CC[C@]1(c2ccccc2)NC(=O)N(C)C1=O`, the Potency was “inactive”. In the case of `CC[C@H](C)[C@H](N)C1=N[C@H](C(=O)N[C@@H](CC(C)C)C(=O)N[C@@H](CCC(=O)O)C(=O)N[C@@H](C(=O)N[C@H]2CCCCNC(=O)[C@@H](CC(N)=O)NC(=O)[C@@H](CC(=O)O)NC(=O)[C@@H](Cc3cnc[nH]3)NC(=O)[C@@H](Cc3ccccc3)NC(=O)[C@@H]([C@@H](C)CC)NC(=O)[C@@H](CCCN)NC2=O)[C@@H](C)CC)CS1` ({Ileψ(thiazoline)Cys}-LE[d(aIle)]K[dOrn][d(aIle)][dF][dH][dD][dN]; lactam 4-C), the Potency is reported as “inactive”. With `COCCOC(=O)C1=C(C)NC(C)=C(C(=O)OC(C)C)[C@H]1c1cccc([N+](=O)[O-])c1` the Potency was “inactive”. In the case of `C[C@@H](CNC1CCCCC1)OC(=O)c1ccccc1`, the Potency is reported as “inactive”. In the case of `CCOC(=O)O[C@@H](C)OC(=O)[C@@H]1N2C(=O)[C@@H](NC(=O)[C@@H](N)c3ccccc3)[C@H]2SC1(C)C`, the Potency is reported as “inactive”. For `COc1cc(OC)c2c(c1Cl)O[C@@]1(C2=O)[C@H](C)CC(=O)C[C@@H]1OC`, the Potency was “inactive”. With `O[C@H](c1cc(C(F)(F)F)nc2c(C(F)(F)F)cccc12)[C@H]1CCCCN1` the Potency was “inactive”. `C[N+]1(C)CC[C@@H](OC(=O)[C@@](O)(c2ccccc2)C2CCCC2)C1` was tested, and the Potency was “inactive”. With `C[C@H](NCCC(c1ccccc1)c1ccccc1)c1ccccc1` the Potency was “inactive”. In the case of `NCCC[C@H](N)CC(=O)N[C@H]1CNC(=O)[C@@H]([C@@H]2C[C@H](O)N=C(N)N2)NC(=O)/C(=C/NC(N)=O)NC(=O)[C@@H](CO)NC(=O)[C@@H](CO)NC1=O` (β3hOrn-[Dap][dS][dS][ΔAla(Z-3-ureido)][X1]; lactam 1-C), the Potency is reported as “inactive”. In the case of `CC1(C)[C@@H](OC(=O)CCC(=O)O)CC[C@@]2(C)[C@H]1CC[C@@]1(C)[C@H]2C(=O)C=C2[C@H]3C[C@](C)(C(=O)O)CC[C@]3(C)CC[C@@]21C`, the Potency is reported as “inactive”. For `COc1ccc([C@@H]2CC(=O)c3c(O)cc(O)cc3O2)cc1O`, the Potency was “inactive”. `OCCOCCN1CCN([C@@H](c2ccccc2)c2ccc(Cl)cc2)CC1` was tested, and the Potency was “inactive”. For `C[C@H](CCC(=O)O)[C@H]1CC[C@@H]2[C@@H]3[C@@H](O)C[C@H]4C[C@@H](O)CC[C@@]4(C)[C@H]3CC[C@@]21C`, the Potency was “inactive”. `CN1CCO[C@H](c2ccccc2)c2ccccc2C1` was tested, and the Potency was “inactive”. `O=C(N[C@@H](CO)[C@@H](O)c1ccc([N+](=O)[O-])cc1)C(Cl)Cl` was tested, and the Potency was “inactive”.
